Measurements from article PMC7862700, “An all-to-all approach to the identification of sequence-specific readers for epigenetic DNA modifications on cytosine”.

Tests used:
Assay in all cases: DAPPL (digital affinity profiling via proximity ligation, sequencing); 10 mM Tris-HCl pH 7.5, 50 mM NaCl, 1 mM DTT, 4% glycerol, room temperature, 30 min; GST-TFs on glutathione beads, 16-mer random dsDNA library, 0.1% formaldehyde crosslink after washing; high values mean tight binding
Details in all cases: protein: recombinant; tags: N-terminal GST; dsDNA, one strand shown
FLI1 = biological target: T1, FLI1 (Homo sapiens, UniProt Q01543 1-452)
T1 sequence: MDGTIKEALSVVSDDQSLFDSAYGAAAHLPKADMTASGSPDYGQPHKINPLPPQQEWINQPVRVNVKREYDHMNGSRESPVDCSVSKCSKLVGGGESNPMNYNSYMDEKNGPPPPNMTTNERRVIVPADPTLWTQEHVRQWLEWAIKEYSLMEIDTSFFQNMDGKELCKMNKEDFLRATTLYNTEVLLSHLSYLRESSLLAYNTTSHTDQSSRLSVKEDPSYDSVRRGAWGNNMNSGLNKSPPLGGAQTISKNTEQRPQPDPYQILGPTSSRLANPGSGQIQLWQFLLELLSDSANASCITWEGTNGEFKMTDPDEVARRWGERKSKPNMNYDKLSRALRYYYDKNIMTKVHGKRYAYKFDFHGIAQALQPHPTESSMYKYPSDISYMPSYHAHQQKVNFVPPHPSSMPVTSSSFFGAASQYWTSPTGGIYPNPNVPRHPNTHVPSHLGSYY
Outline: (§1)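 Sequencing on an Illumina NextSeq500 followed washing, crosslinking with 0.1% formaldehyde, proximity ligation (BsaI/T4 ligase, 1 h, 37 °C) and PCR amplification of pools that had been incubated for 30 min at room temperature with 200 nmole of a random double-stranded 16-mer DNA library in Tris/NaCl/DTT/glycerol buffer. Each pool held DNA-barcoded human transcription factors, expressed in yeast as GST fusions and captured on glutathione beads, plus a tag-only sample. Binding signal is a hexamer's read frequency for a factor divided by its frequency in the tag-only sample.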

ELK1 = biological target: T2, ELK1 (Homo sapiens, UniProt P19419 1-428)
T2 sequence: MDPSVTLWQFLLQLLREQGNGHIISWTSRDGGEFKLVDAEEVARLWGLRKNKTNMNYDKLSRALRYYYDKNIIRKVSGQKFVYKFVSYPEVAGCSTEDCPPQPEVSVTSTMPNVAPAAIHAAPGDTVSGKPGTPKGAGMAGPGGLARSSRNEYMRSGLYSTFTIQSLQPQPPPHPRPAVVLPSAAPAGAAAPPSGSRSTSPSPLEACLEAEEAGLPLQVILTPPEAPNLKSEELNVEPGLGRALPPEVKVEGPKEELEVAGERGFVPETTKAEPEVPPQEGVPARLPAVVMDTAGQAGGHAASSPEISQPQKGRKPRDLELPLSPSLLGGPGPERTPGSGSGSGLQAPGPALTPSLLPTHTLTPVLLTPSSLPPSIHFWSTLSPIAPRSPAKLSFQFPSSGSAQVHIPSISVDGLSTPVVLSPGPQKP
Outline: as §1

GABPA = biological target: T3, GABPA (Homo sapiens, UniProt Q06546 1-454)
T3 sequence: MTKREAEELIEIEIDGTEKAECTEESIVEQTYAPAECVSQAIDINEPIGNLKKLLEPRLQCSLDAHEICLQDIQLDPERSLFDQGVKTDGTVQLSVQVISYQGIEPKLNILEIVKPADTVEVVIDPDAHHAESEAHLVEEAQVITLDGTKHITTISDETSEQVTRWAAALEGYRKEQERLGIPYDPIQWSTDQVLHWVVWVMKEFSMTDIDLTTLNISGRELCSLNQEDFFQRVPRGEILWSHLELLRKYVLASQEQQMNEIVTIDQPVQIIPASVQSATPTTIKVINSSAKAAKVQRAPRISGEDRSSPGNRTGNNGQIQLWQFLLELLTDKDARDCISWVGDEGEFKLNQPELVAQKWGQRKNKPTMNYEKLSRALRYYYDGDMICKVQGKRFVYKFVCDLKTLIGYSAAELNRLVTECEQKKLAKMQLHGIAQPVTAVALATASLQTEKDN
Outline: as §1

ERG = biological target: T4, ERG (Homo sapiens, UniProt P11308 1-479)
T4 sequence: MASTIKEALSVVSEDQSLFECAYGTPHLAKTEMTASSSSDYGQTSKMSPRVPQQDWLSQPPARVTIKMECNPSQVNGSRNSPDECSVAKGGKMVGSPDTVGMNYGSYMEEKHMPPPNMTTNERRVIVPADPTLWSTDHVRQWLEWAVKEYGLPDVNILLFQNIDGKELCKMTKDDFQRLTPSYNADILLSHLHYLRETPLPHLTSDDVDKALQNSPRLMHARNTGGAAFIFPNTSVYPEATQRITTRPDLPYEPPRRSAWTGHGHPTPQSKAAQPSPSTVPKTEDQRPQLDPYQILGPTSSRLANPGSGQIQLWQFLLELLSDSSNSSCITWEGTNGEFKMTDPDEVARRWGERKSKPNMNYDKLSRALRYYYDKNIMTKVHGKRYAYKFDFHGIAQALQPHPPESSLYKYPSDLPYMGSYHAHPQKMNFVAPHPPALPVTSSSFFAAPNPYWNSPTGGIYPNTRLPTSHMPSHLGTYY
Outline: as §1

ELF1 = ELF1 (Homo sapiens, UniProt P32519 1-619)
Outline: as §1

EHF = biological target: T5, EHF (Homo sapiens, UniProt Q9NZC4 1-300)
T5 sequence: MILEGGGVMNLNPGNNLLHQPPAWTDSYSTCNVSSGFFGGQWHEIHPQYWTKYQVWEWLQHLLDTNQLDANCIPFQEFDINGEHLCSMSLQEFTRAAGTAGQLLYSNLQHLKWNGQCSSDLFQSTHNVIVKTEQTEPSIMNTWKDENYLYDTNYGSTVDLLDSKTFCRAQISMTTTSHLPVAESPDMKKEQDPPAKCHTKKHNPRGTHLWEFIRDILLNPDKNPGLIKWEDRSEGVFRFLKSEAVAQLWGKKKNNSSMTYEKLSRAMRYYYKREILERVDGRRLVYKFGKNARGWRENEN
Outline: as §1

SPI1 = SPI1 (Homo sapiens, UniProt P17947 1-270)
Outline: as §1

SPIB = SPIB (Homo sapiens, UniProt Q01892 1-262)
Outline: as §1

ELK3 = biological target: T6, ELK3 (Homo sapiens, UniProt P41970 1-407)
T6 sequence: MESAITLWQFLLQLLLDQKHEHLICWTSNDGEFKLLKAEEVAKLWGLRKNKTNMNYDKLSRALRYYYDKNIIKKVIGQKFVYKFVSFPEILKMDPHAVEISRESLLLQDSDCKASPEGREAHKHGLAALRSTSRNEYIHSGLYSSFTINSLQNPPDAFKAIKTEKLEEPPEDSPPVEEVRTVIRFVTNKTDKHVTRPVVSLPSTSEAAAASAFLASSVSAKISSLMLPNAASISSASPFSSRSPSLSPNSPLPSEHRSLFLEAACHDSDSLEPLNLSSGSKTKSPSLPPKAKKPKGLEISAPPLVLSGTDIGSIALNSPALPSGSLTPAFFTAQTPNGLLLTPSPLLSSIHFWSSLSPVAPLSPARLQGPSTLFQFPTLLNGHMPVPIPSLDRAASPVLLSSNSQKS
Outline: as §1

Sequence of ELF1 (P32519 whole entry): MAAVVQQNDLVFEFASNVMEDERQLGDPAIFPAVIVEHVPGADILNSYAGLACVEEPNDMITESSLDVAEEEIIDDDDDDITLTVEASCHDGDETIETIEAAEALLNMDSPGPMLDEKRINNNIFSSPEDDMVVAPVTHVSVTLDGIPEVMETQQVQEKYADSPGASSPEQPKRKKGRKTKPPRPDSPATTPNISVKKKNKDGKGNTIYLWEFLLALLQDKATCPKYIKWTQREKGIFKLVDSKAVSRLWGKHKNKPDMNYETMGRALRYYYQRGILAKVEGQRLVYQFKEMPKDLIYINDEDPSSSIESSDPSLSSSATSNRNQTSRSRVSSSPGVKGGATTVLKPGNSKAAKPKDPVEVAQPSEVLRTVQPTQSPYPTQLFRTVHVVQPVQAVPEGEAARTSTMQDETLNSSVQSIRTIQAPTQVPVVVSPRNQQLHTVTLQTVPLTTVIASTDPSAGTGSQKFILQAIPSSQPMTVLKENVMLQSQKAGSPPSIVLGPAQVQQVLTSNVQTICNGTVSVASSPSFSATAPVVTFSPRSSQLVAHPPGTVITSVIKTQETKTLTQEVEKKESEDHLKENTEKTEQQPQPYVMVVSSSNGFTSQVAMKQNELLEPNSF
Sequence of SPIB (Q01892 whole entry): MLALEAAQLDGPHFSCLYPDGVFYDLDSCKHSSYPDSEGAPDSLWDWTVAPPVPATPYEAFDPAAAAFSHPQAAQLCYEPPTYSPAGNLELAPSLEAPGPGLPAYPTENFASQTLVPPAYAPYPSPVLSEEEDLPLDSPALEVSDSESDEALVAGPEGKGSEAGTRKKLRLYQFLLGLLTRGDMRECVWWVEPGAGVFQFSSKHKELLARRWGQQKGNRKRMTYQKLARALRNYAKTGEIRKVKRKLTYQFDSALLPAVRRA

Row | Sequence | binding signal (FLI1) | binding signal (ELK1) | binding signal (GABPA) | binding signal (ERG) | binding signal (ELF1) | binding signal (EHF) | binding signal (SPI1) | binding signal (SPIB) | binding signal (ELK3)
1 | GCCTCT | 1.39 fold enrichment (6-mer frequency, TF over GST control) | 1.38 fold enrichment (6-mer frequency, TF over GST control) | 1.37 fold enrichment (6-mer frequency, TF over GST control) | 1.35 fold enrichment (6-mer frequency, TF over GST control) | 1.36 fold enrichment (6-mer frequency, TF over GST control) | 1.29 fold enrichment (6-mer frequency, TF over GST control) | 1.31 fold enrichment (6-mer frequency, TF over GST control) | 1.42 fold enrichment (6-mer frequency, TF over GST control) | 1.32 fold enrichment (6-mer frequency, TF over GST control)
2 | ATAAAT | 1.14 fold enrichment (6-mer frequency, TF over GST control) | 1.15 fold enrichment (6-mer frequency, TF over GST control) | 1.15 fold enrichment (6-mer frequency, TF over GST control) | 1.15 fold enrichment (6-mer frequency, TF over GST control) | 1.15 fold enrichment (6-mer frequency, TF over GST control) | 1.14 fold enrichment (6-mer frequency, TF over GST control) | 1.2 fold enrichment (6-mer frequency, TF over GST control) | 1.23 fold enrichment (6-mer frequency, TF over GST control) | 1.22 fold enrichment (6-mer frequency, TF over GST control)
3 | TTTAAG | 1.3 fold enrichment (6-mer frequency, TF over GST control) | 1.33 fold enrichment (6-mer frequency, TF over GST control) | 1.38 fold enrichment (6-mer frequency, TF over GST control) | 1.33 fold enrichment (6-mer frequency, TF over GST control) | 1.34 fold enrichment (6-mer frequency, TF over GST control) | 1.27 fold enrichment (6-mer frequency, TF over GST control) | 1.42 fold enrichment (6-mer frequency, TF over GST control) | 1.31 fold enrichment (6-mer frequency, TF over GST control) | 1.46 fold enrichment (6-mer frequency, TF over GST control)
4 | AAATAC | 1.3 fold enrichment (6-mer frequency, TF over GST control) | 1.27 fold enrichment (6-mer frequency, TF over GST control) | 1.43 fold enrichment (6-mer frequency, TF over GST control) | 1.43 fold enrichment (6-mer frequency, TF over GST control) | 1.36 fold enrichment (6-mer frequency, TF over GST control) | 1.39 fold enrichment (6-mer frequency, TF over GST control) | 1.41 fold enrichment (6-mer frequency, TF over GST control) | 1.36 fold enrichment (6-mer frequency, TF over GST control) | 1.37 fold enrichment (6-mer frequency, TF over GST control)
5 | TAATCA | 1.17 fold enrichment (6-mer frequency, TF over GST control) | 1.14 fold enrichment (6-mer frequency, TF over GST control) | 1.25 fold enrichment (6-mer frequency, TF over GST control) | 1.07 fold enrichment (6-mer frequency, TF over GST control) | 1.16 fold enrichment (6-mer frequency, TF over GST control) | 1.08 fold enrichment (6-mer frequency, TF over GST control) | 1.07 fold enrichment (6-mer frequency, TF over GST control) | 1.16 fold enrichment (6-mer frequency, TF over GST control) | 1.09 fold enrichment (6-mer frequency, TF over GST control)
6 | ATGCCT | 1.38 fold enrichment (6-mer frequency, TF over GST control) | 1.4 fold enrichment (6-mer frequency, TF over GST control) | 1.52 fold enrichment (6-mer frequency, TF over GST control) | 1.48 fold enrichment (6-mer frequency, TF over GST control) | 1.35 fold enrichment (6-mer frequency, TF over GST control) | 1.42 fold enrichment (6-mer frequency, TF over GST control) | 1.32 fold enrichment (6-mer frequency, TF over GST control) | 1.45 fold enrichment (6-mer frequency, TF over GST control) | 1.22 fold enrichment (6-mer frequency, TF over GST control)
7 | ATGGAT | 1.06 fold enrichment (6-mer frequency, TF over GST control) | 1.11 fold enrichment (6-mer frequency, TF over GST control) | 1.18 fold enrichment (6-mer frequency, TF over GST control) | 1.08 fold enrichment (6-mer frequency, TF over GST control) | 1.04 fold enrichment (6-mer frequency, TF over GST control) | 1.09 fold enrichment (6-mer frequency, TF over GST control) | 1.06 fold enrichment (6-mer frequency, TF over GST control) | 1.14 fold enrichment (6-mer frequency, TF over GST control) | 1.2 fold enrichment (6-mer frequency, TF over GST control)
